# Source: ChEMBL document CHEMBL4888484, “Replenishing the malaria drug discovery pipeline: Screening and hit evaluation of the MMV Hit Generation Library 1 (HGL1) against asexual blood stage Plasmodium falciparum ,using a nano luciferase reporter read-out” (2022)
# About 420 (8.8%) of roughly 4,800 compounds showed an effect of 50% or more. Many of the other results were omitted from the sample, so strong results are more common in it than they were.
# Tested on: Plasmodium falciparum
# Test: Confirmatory screen in NF54 nanoGlo assay, in single point, at 2uM, 72h
# Assay type: functional, Erythrocyte
# Details: timepoint 72 hour
row,Compound,% Inhibition [%]
1,O=c1[nH]c2cc3c(cc2c(=O)n1Cc1nc(-c2ccc(Cl)cc2)no1)OCO3,-1
2,Cc1nc(-c2ccc(NCc3cc4ccccc4o3)nc2)[nH]c(=O)c1C,-10
3,Cc1ccc(NCc2ncccn2)cc1OCC1CCCCC1,1
4,C=CCOc1ccc(Cl)c(C(=O)N[C@H]2CCS(=O)(=O)C2)n1,0
5,CCC1=NN2C(=NC(C(=O)O)=C[C@H]2c2ccc(O)cc2)N1,-7
6,COc1cc(C)c2[nH]c3c(c(=O)c2c1)CN(CC(=O)Nc1ccc(C)c(F)c1)CC3,0
7,CN1CCN(C(=O)[C@@H]2Cc3ccccc32)CC1,2
8,O=c1cc(N2CCN(C3CCCC3)CC2)cnn1Cc1ccccc1,-13
9,CCCCC1NC(=O)N([C@@H]2CCC(=O)N[C@H]2c2ccccc2)C1=O (stereo not given in full),2
10,Clc1ccc(C[n+]2ccc(-c3nc4ccccc4o3)cc2)c(Cl)c1,58
11,CC(C)c1cc(=O)[nH]c(-n2nc(C3CC3)cc2NC(=O)c2ccc(F)cc2)n1,93
12,COC(=O)c1cc(Cl)c(Cl)cc1N,-6
13,CCn1nccc1CN(C)C(=O)c1cc(C)c(C)s1,5
14,Cc1cc(N(CCO)C2CC2)nc(C2CC2)n1,-8
15,Cc1cc(S(=O)(=O)NC(=O)CCC(C)C)c(C)o1,-7
16,COc1ccc(CCc2nc(NC(=O)c3nc(C)sc3C)n[nH]2)cc1OC,65
17,COc1ccc(-n2nc(C)c3c2NC(=O)C[C@@H]3c2ccc3c(c2)OCO3)cc1,-5
18,CCC(C)(C)NCC(=O)Nc1cc(F)ccc1F,-13
19,O=C(C[C@H]1CCN(C(=O)c2ccc(F)cc2)C1)NC1CC1,-11
20,CCOC(=O)N1CCN(C(=O)C2c3ccccc3C(=O)N(C3CCCCC3)C2c2ccc(OC)cc2)CC1 (stereo not given),-4
21,Cc1ccc([C@@H]2CC(=O)Nc3nc(N4CCN(CCO)CC4)nc(O)c32)cc1,2
22,CC(C)(C)c1ccc(-c2ccc(C(=O)NCC3(O)CCOCC3)o2)cc1,0
23,Cc1nn(C)c(Cl)c1CNCc1ccc(N2CCCCC2)nc1,-10
24,O=c1c2ccccc2nnn1-c1ncc(C(F)(F)F)cc1Cl,-9
25,COc1cc(C(=O)N2CCN(c3ccccc3)CC2)cc2occc12,-2

row,Compound,% Inhibition [%]
1,Cc1cccc(NC(=O)c2cc(C)nc3c2c(C)nn3-c2ccc(F)cc2)c1,-2
2,O=C(N[C@H]1CCCc2occc21)c1ccco1,0
3,C[C@H](O)CNCc1ccc(Cl)cc1Cl,-8
4,C[C@@H](C1CC1)N(C)S(=O)(=O)Cc1cc(Cl)cc(Cl)c1,-3
5,Cc1ccsc1NC(=O)OC(C)(C)C,1
6,Cc1ccc(-c2csc(NC(=O)c3cccc(C(=O)Nc4nc(-c5ccc(C)cc5C)cs4)n3)n2)c(C)c1,-1
7,CC1CC(N)CCN1C(=O)c1cccc(-c2noc(C3CC3)n2)c1 (stereo not given),2
8,Cc1oc(C(=O)N2CC3(CCCC3)c3ccccc32)cc1S(=O)(=O)N(C)C,4
9,CCCn1nc(-n2cnnc2)c(NC(=O)c2ccc3c(c2)OCO3)c1C,-4
10,COC(c1ccc(-c2ccc(OC3CC3)cc2)cc1)C(C)N (stereo not given),-3
11,Cc1cc2nc(C)c(=O)n(CCC(=O)NCCCN(C)C3CCCCC3)c2cc1C,0
12,CC(C)CC[C@@H](CCNC1CCN(C)CC1)c1ccc(Cl)cc1,80
13,O=C(Nc1cc(-c2onc3c2CCCC3)cc(C(F)(F)F)c1)c1cncc(Br)c1,95
14,Cc1ccc(S(=O)(=O)Nc2ccccc2-c2nnc(-c3c(NS(=O)(=O)c4ccc(C)cc4)ccc4ccccc34)o2)cc1,-14
15,c1ccc(Oc2ccnc(NCC34COCCN3CCOC4)n2)cc1,-10
16,CCOC(=O)c1c[nH]c2c(-c3ccccc3)nsc2c1=O,-5
17,COc1cccc(C(=O)N2CCC(c3nc(-c4ccc5c(c4)OCO5)no3)CC2)c1OC,-3
18,COc1ccc(CCNC(=O)CCCC(=O)NCc2ccccc2)cc1OC,-14
19,Cc1cc2nc(C)c(=O)n(Cc3ccc(C(=O)NCCN4CCCC[C@@H]4C)cc3)c2cc1C,17
20,Cc1cccc(NC(=O)[C@@H](C#N)C(=O)c2ncoc2C)c1,-14
21,N#CC(c1ccc(Cl)cc1)N1N=C(c2ccccc2)CC1c1ccccc1 (stereo not given),4
22,Cc1csc(NC(=O)[C@]2(C)Oc3ccccc3NC2=O)n1,0
23,Cc1nn(Cc2ccccc2)c2nc(C3CC3)cc(C(=O)N3CCOCC3)c12,3
24,O=S(=O)(c1ccccc1C(F)(F)F)N1CC[C@]2(CCN(c3cccnc3)C2)C1,-2
25,CCOc1ncccc1CNC(=O)CNC(C)=O,3

row,Compound,% Inhibition [%]
1,CCOc1nc(C)nc2cc(-c3ccccc3)n(Cc3ccccc3)c12,0
2,O=C(Cc1cc(F)c(F)cc1F)N1CCOC[C@H]1c1ncon1,-3
3,CC(=O)c1cccc(S(=O)(=O)N2CCN(C(=O)c3ccc4c(c3)CCC4)CC2)c1,2
4,COc1cccc(C(=O)C[n+]2cc(-c3ccc(Br)cc3)n(C)c2N)c1,-3
5,Cc1ccccc1[C@H]1CCN(c2ccc(NC(=O)c3ccc(Cl)cc3)c(C(=O)O)c2)C1,-11
6,COc1ccc(CCNc2nc(-c3ccc(OC)cc3F)c3c(N)n(-c4ccc(Cl)cc4)nc3n2)cc1,59
7,Cn1cccc1CNCc1ccncc1,0
8,COc1ccc(NC(=O)c2nc(Nc3ccccc3)c3ccccc3n2)cc1,17
9,Cc1ccc(C(=O)OCC(=O)Nc2ccc3c(c2)OCO3)cn1,-2
10,Cc1nnc(Cn2ncnc2-c2ccccc2Cl)o1,-3
11,Oc1ccccc1-c1cnc(C(F)(F)F)s1,94
12,COc1ccc(C(=O)N2CC(C(=O)O)CCC2c2ccccc2)cc1 (stereo not given),3
13,Cn1c(-c2ccc(Cl)c(Cl)c2)c[n+](CC(=O)c2ccc(-c3ccccc3)cc2)c1N,6
14,Cc1ccccc1C(=O)NCC(=O)NCCc1c[nH]c2ccccc12,-7
15,CC[n+]1c(/C=C/N(C)c2ccccc2)oc2ccc(-c3ccccc3)cc21,89
16,CC(=O)c1cccc(NC(=O)c2nonc2C)c1,-11
17,COc1c(Cl)cc(Cl)cc1CNC(C)C,4
18,O=C(c1cnc(Nc2nc3ccccc3o2)nc1)N1CCN(c2ccccc2)CC1,0
19,O=C(Nc1cnc2ccccc2c1)c1ccccc1C(=O)c1ccc(F)cc1,96
20,Cc1ccc(CNC2CCN(C)CC2)c(OCc2ccco2)c1,-3
21,COc1ccc(-c2nccn3cc(C(=O)NCC(C)C)nc23)cc1,-2
22,O=C(N[C@@H](Cn1nccn1)c1ccccc1)c1cc(Br)ccc1Cl,65
23,O=C(CN1CCN(Cc2ccccc2F)C1=O)NC1CCCCCCC1,-11
24,CC[C@@H](CO)NCc1cc(Br)ccc1OC,-11
25,COc1ccc(C2=NN(C(C#N)c3cccc(OC)c3O)C(c3ccccc3)C2)cc1 (stereo not given),4

row,Compound,% Inhibition [%]
1,COc1ccc(C(=O)N2CC[C@H](CC(=O)N3CCOCC3)C2)cc1,-9
2,Cc1ccc(C(=O)N2CC(C)CC(C)C2)cc1NCc1ncc[nH]1 (stereo not given),8
3,COc1ccc(OC)c([C@H](C)NC(=O)N2CCS(=O)(=O)CC2)c1,-3
4,FC(F)Oc1cccc(-c2cc(C(F)(F)F)c3c(-c4ccc5c(c4)OCO5)noc3n2)c1,8
5,COc1cccc(C(=O)Nc2noc(-c3cccc(OC)c3)c2-c2ccc(Cl)cc2)c1,-11
6,O=C(NC[C@H]1CCCO1)N1CCN(c2nccs2)C(=O)C1,1
7,O=c1[nH]c2cc3c(cc2c(=O)n1CCc1nc(-c2ccccc2Br)no1)OCO3,-4
8,O=C(c1cccs1)N1CCN(C2CCCCCC2)CC1,1
9,Cc1cccc(NC(=O)N2CCCCCC2)n1,1
10,Cc1ccccc1C(=O)Cc1ncc[nH]1,75
11,Cc1cccc(C(=O)Nc2ccc(N3CCCCCC3)cc2C(=O)O)c1,-10
12,Cn1ccc(NC(=O)C(=O)c2ccc(-c3ccccc3)cc2)n1,1
13,O=C(OCC(=O)N1CCN(Cc2ccccc2)CC1)c1nccc2ccccc12,1
14,COc1ccc(-c2cc(C(=O)Nc3ncc[nH]3)n[nH]2)cc1OC,29
15,Cc1cccc(Cn2ccc(-c3cccc(OCc4ccc(Cl)cc4Cl)c3)n2)c1,-4
16,Cn1nc(C(F)(F)F)cc1B1OC(C)(C)C(C)(C)O1,4
17,CCOCCc1nc(-c2ccccn2)c(CCOCC)nc1-c1ccccn1,10
18,CC(=O)Nc1ccc(NC(=O)CN2CCCN(c3cncc(F)c3)CC2)cc1,-1
19,CC(C)c1nc(C(=O)Nc2ccccc2CN2CCNC2=O)cs1,3
20,Oc1cc(OCc2ccccc2F)ccc1-c1[nH]ncc1-c1ccccc1,75
21,CC(C)NC(=O)[C@H](C)N(C)Cc1nccn1CC(F)(F)F,-1
22,CN(CC(=O)N(C)C1CCC(c2ccccc2)CC1)c1cnccn1 (stereo not given),-8
23,COc1ccc(NC(=O)c2cc(C3CC3)nc3onc(C4CC4)c23)cc1Cl,-3
24,CCOCCC1(CNC(=O)c2cc(C)n[nH]2)CCC1,-1
25,Cc1cc(C(=O)N[C@@H](C)c2nc(-c3cccnc3)cs2)cc(O)n1,53
